# Data reported in PubChem BioAssay (EPA / NIEHS).
# Results filed as inconclusive are left out. Active and inactive are the calls of the source. How the source made its calls, unless noted: active means hit-call score of the fitted dose curve at least 0.9, where 1 is the maximum; inactive means score below 0.9.
# Key:
# [1] = read-out: Interleukin-1 alpha (IL1a), IL1A (gene 3552); experiment: BSK_LPS_IL1a: BioMAP Diversity Plus: LPS Assay for Interleukin-1 alpha (IL1a) Biomarker Activity (AID 2283080); conditions: primary human HUVEC with PBMC; actives raise or lower the signal
# How it was run: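 Measured: IL-1 alpha via ELISA at 24 h in LPS-activated human umbilical vein endothelium–PBMC co-culture. Baseline: DMSO, bidirectional fitting.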
# [2] = read-out: Monocyte Chemoattractant Protein-1 (MCP1), CCL2 (gene 6347); experiment: BSK_LPS_MCP1: BioMAP Diversity Plus: LPS Assay for Monocyte Chemoattractant Protein-1 (MCP1) Biomarker Activity (AID 2283081); conditions: primary human HUVEC with PBMC; actives raise or lower the signal;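 on AC50: secreted MCP-1 protein quantified by ELISA in culture supernatant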
# How it was run: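 LPS-stimulated HUVEC/PBMC co-culture; chemical, 24 h; MCP-1 by ELISA; bidirectional fit vs DMSO; cytotoxicity via SRB (0.1% stain, 10% TCA fix, 560 nm) in parallel wells.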
# [3] = BSK_LPS_PGE2: BioMAP Diversity Plus: LPS Assay for Prostaglandin E2 (PGE2) Biomarker Activity (AID 2283082); conditions: primary human HUVEC with PBMC; actives raise or lower the signal;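 on AC50: secreted prostaglandin E2 measured by ELISA in LPS-stimulated co-culture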
# How it was run: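 Primary human endothelial cells and blood mononuclear cells, co-cultured with LPS, receive test chemical; PGE2 ELISA follows at 24 h, with SRB-stained parallel cultures flagging cytotoxicity.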
# [4] = read-out: Macrophage colony-stimulating factor (MCSF), CSF1 (gene 1435); experiment: BSK_LPS_MCSF: BioMAP Diversity Plus: LPS Assay for Macrophage colony-stimulating factor (MCSF) Biomarker Activity (AID 2283083); conditions: primary human HUVEC with PBMC; actives raise or lower the signal
# How it was run: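 Compound is added to a human vascular primary co-culture of umbilical vein endothelium and blood mononuclear cells. After 24 h, M-CSF is quantified by ELISA. Signal changes are fitted in both directions against DMSO.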
# [5] = read-out: Tissue Factor, F3 (gene 2152); experiment: BSK_LPS_TissueFactor: BioMAP Diversity Plus: LPS Assay for Tissue Factor Biomarker Activity (AID 2283084); conditions: primary human HUVEC with PBMC; actives raise or lower the signal
# How it was run: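 In this co-culture system of umbilical vein endothelium with PBMC, stimulated with LPS, cell-surface CD142 is detected by ELISA at 24 h. Endpoint values derive from bidirectional fitting, DMSO serving as baseline.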
# [6] = read-out: Tumor necrosis factor (Homo sapiens) (UniProt P01375); experiment: BSK_LPS_TNFa: BioMAP Diversity Plus: LPS Assay for Tumour Necrosis Factor alpha (TNFa) Biomarker Activity (AID 2283085); conditions: primary human HUVEC with PBMC; actives raise or lower the signal;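 on AC50: TNFa protein level quantified by ELISA in the co-culture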
# How it was run: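 ELISA-based TNFa endpoint in a human endothelial–PBMC co-culture sampled 24 h post-exposure. Curves were fitted in both directions using DMSO as baseline of activity.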
# [7] = read-out: CD38, CD38 (gene 952); experiment: BSK_SAg_CD38: BioMAP Diversity Plus: SAg Assay for CD38 Biomarker Activity (AID 2283087); conditions: primary human HUVEC with PBMC; actives raise or lower the signal
# How it was run: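 Measures CD38 on a human endothelial/PBMC co-culture driven by SEB and TSST-1, 24 h after compound exposure, using ELISA with fluorescence detection; DMSO defines baseline for bidirectional curve fitting.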
# [8] = read-out: CD69, CD69 (gene 969); experiment: BSK_SAg_CD69: BioMAP Diversity Plus: SAg Assay for CD69 Biomarker Activity (AID 2283089); conditions: primary human HUVEC with PBMC; actives raise or lower the signal;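 on AC50: cell surface CD69 protein quantified by ELISA with fluorescence detection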
# How it was run: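 Primary human vascular co-culture (umbilical vein endothelium with peripheral blood mononuclear cells) exposed to test chemical for 24 h. CD69 levels quantified by fluorescence ELISA; DMSO served as negative control for bidirectional fitting.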
# [9] = read-out: Monocyte Chemoattractant Protein-1 (MCP1), CCL2 (gene 6347); experiment: BSK_SAg_MCP1: BioMAP Diversity Plus: SAg Assay for Monocyte Chemoattractant Protein-1 (MCP1) Biomarker Activity (AID 2283090); conditions: primary human HUVEC with PBMC; actives raise or lower the signal
# How it was run: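 Values derive from bidirectional fitting of ELISA-measured MCP1 against DMSO controls. Readings were taken 24 h after dosing human vascular endothelial cells co-cultured with peripheral blood mononuclear cells under superantigen stimulation.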
# [10] = read-out: E-selectin (Homo sapiens) (UniProt P16581); experiment: BSK_SAg_Eselectin: BioMAP Diversity Plus: SAg Assay for Eselectin Biomarker Activity (AID 2283091); conditions: primary human HUVEC with PBMC; actives raise or lower the signal
# How it was run: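 Primary human endothelial cells and peripheral blood mononuclear cells were co-cultured and exposed to chemical for 24 hours. E-selectin levels were then quantified by ELISA, with bidirectional curve fitting normalised to DMSO controls.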
# [11] = read-out: Monokine induced gamma interferon (MIG), CXCL9 (gene 4283); experiment: BSK_SAg_MIG: BioMAP Diversity Plus: SAg Assay for Monokine induced gamma interferon (MIG) Biomarker Activity (AID 2283092); conditions: primary human HUVEC with PBMC; actives raise or lower the signal
# How it was run: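 Endothelial cells and PBMC were co-cultured, exposed to test chemicals, and sampled 24 h later. MIG was measured by ELISA, and responses were fitted in both directions relative to DMSO.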
# [12] = BSK_SAg_PBMCCytotoxicity: PBMC Cytotoxicity Assessment in the BioMAP Diversity Plus: SAg Assay (AID 2283093); conditions: primary human HUVEC with PBMC;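 further: fitted both ways against DMSO so a hit may be loss or gain of signal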;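 on AC50: PBMC superantigen activated with SEB plus TSST-1 one hour after compound addition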
# How it was run: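 PBMC viability by Alamar Blue reduction, fluorescence read at 546/580 nm after 6 h dye exposure. Cells were dosed 1 h before SEB plus TSST-1 activation (20 ng/mL final each), then held 90 h; endothelial/PBMC human co-culture.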
# [13] = read-out: Interleukin-8 (IL8), CXCL8 (gene 3576); experiment: BSK_SAg_IL8: BioMAP Diversity Plus: SAg Assay for Interleukin-8 (IL8) Biomarker Activity (AID 2283094); conditions: primary human HUVEC with PBMC; actives raise or lower the signal
# How it was run: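 Primary human endothelial cells with PBMC, exposed 24 h; IL-8 determined by ELISA, analysed bidirectionally relative to DMSO.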
# [14] = BSK_SAg_Proliferation: Cell Proliferation Assessment in the BioMAP Diversity Plus: SAg Assay (AID 2283095); conditions: primary human HUVEC with PBMC;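 further: relative cell number as total protein by SRB absorbance in sub-confluent culture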
# How it was run: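 A human primary co-culture of umbilical vein endothelium and blood mononuclear cells receives compound; relative cell number is quantified at 96 h by SRB staining and 560 nm absorbance, with DMSO-referenced bidirectional curve fitting.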
# [15] = BSK_SAg_SRB: Viability Assessment in the BioMAP Diversity Plus: SAg Assay (AID 2283096); conditions: primary human HUVEC with PBMC;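 further: cells read one day after compound addition; hits may be either gain or loss of signal compared with DMSO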
# How it was run: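 Compounds were added to a human vascular co-culture of umbilical vein endothelium and PBMC. After 24 h, parallel cultures were fixed with 10% TCA, stained with 0.1% sulforhodamine B and read at 560 nm. Gain or loss of signal was fitted relative to DMSO.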
# [16] = target: human CYP19A1, CYP19A1 (gene 1588) (UniProt P11511); experiment: NVS_ADME_hCYP19A1: NovaScreen (NVS) CYP450-related Enzyme Activity (ADME) Assay for human CYP19A1 (AID 2283098; active means hit-call score of the fitted dose curve at least 0.9, where 1 is the maximum)
# How it was run: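 Fluorescence intensity read-out; activity taken as signal loss relative to acetonitrile vehicle. Extracted enzyme, specific substrate, no cells, 0.5 h exposure. Duplicate single-point screen at 10 uM, then concentration–response follow-up for actives.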
# [17] = read-out: Vascular cell adhesion molecule 1 (VCAM1), VCAM1 (gene 7412); experiment: BSK_LPS_VCAM1: BioMAP Diversity Plus: LPS Assay for Vascular cell adhesion molecule 1 (VCAM1) Biomarker Activity (AID 2283086); conditions: primary human HUVEC with PBMC; actives raise or lower the signal
# How it was run: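 Measured by ELISA: VCAM-1 in LPS-activated HUVEC/PBMC co-cultures 24 h after treatment. Values reflect bidirectional fitting with DMSO as baseline.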
# [18] = read-out: CD40, CD40 (gene 958); experiment: BSK_SAg_CD40: BioMAP Diversity Plus: SAg Assay for CD40 Biomarker Activity (AID 2283088); conditions: primary human HUVEC with PBMC; actives raise or lower the signal
# How it was run: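 Fluorescence ELISA read-out of CD40 from umbilical vein endothelium plus peripheral blood mononuclear cells, sampled 24 h after dosing. Values come from bidirectional curve fitting with DMSO as baseline.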
# Chain of E-selectin (Homo sapiens) (P16581 whole entry, looked up): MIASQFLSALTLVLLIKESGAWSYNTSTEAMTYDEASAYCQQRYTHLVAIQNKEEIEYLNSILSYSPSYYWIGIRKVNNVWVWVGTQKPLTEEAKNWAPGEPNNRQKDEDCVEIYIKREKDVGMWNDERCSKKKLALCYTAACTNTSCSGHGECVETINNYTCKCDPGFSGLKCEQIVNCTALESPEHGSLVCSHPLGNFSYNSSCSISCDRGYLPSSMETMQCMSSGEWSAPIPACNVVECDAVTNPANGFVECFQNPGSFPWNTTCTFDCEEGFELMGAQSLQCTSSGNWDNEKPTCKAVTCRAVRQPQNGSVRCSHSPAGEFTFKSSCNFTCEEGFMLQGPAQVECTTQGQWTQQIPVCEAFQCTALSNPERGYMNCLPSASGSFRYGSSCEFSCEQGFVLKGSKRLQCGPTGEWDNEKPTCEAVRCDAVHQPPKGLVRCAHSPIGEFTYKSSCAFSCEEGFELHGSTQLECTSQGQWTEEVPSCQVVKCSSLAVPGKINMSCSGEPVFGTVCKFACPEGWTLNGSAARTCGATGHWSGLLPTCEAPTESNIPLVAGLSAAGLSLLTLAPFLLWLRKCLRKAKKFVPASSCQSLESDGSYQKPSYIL
# Chain of Tumor necrosis factor (Homo sapiens) (P01375 whole entry, looked up): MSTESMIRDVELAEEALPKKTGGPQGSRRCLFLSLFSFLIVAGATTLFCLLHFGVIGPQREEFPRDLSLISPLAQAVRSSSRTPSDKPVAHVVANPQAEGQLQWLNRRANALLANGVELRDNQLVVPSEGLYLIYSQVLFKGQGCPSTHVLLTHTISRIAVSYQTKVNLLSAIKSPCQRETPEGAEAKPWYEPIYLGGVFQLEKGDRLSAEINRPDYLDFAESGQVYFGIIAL
# Chain of human CYP19A1, CYP19A1 (gene 1588) (P11511 whole entry, looked up): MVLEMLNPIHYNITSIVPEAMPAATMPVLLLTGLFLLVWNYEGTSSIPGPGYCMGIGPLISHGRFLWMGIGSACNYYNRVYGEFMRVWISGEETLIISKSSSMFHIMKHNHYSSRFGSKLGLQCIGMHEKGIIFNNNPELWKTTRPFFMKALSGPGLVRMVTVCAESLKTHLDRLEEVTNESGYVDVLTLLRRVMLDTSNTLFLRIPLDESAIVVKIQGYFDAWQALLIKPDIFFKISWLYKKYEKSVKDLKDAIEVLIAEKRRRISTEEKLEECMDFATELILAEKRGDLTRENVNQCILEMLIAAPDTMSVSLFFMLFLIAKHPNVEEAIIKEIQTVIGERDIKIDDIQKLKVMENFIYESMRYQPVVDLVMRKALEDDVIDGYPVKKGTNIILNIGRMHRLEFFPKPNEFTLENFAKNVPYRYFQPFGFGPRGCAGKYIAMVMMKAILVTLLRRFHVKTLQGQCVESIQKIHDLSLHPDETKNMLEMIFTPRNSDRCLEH
compound,measurement,setting,value
CC[C@H](C)[C@H]1O[C@]2(C=C[C@@H]1C)C[C@@H]1C[C@@H](C/C=C(\C)[C@@H](O[C@H]3C[C@H](OC)[C@@H](O[C@H]4C[C@H](OC)[C@@H](NC)[C@H](C)O4)[C@H](C)O3)[C@@H](C)/C=C/C=C3\CO[C@@H]4[C@H](O)C(C)=C[C@@H](C(=O)O1)[C@]34O)O2,AC50,[1],3.68 µM (active)
same,AC50,[2],5.49 µM (active)
same,outcome,[3],inactive
same,AC50,[4],4.33 µM (active)
same,AC50,[5],9.74 µM (active)
same,AC50,[6],4.56 µM (active)
same,AC50,[7],3.25 µM (active)
same,AC50,[8],4.17 µM (active)
same,AC50,[9],3.38 µM (active)
same,AC50,[10],4.95 µM (active)
same,AC50,[11],8.62 µM (active)
same,AC50,[12],2.6 µM (active)
same,AC50,[13],2.16 µM (active)
same,AC50,[14],1.69 µM (active)
same,AC50,[15],5.06 µM (active)
same,outcome,[16],inactive
N#CSCSC#N,AC50,[1],5.46 µM (active)
same,AC50,[2],10.6 µM (active)
same,AC50,[3],5.66 µM (active)
same,AC50,[4],5.23 µM (active)
same,outcome,[5],inactive
same,AC50,[6],3.89 µM (active)
same,AC50,[17],5.56 µM (active)
same,AC50,[7],5.28 µM (active)
same,AC50,[8],7.16 µM (active)
same,AC50,[9],11.9 µM (active)
same,AC50,[10],11.1 µM (active)
same,AC50,[11],8.84 µM (active)
same,AC50,[12],3.25 µM (active)
same,AC50,[13],11.7 µM (active)
same,AC50,[14],1.99 µM (active)
same,AC50,[15],6.08 µM (active)
COP(=O)(OC)C(O)C(Cl)(Cl)Cl (configuration not stated),outcome,[1],inactive
same,outcome,[2],inactive
same,outcome,[4],inactive
same,outcome,[5],inactive
same,outcome,[6],inactive
same,outcome,[7],inactive
same,outcome,[18],inactive
same,outcome,[8],inactive
same,outcome,[9],inactive
same,AC50,[10],32.5 µM (active)
same,outcome,[11],inactive
same,outcome,[12],inactive
same,outcome,[13],inactive
same,AC50,[14],8.98 µM (active)
same,outcome,[15],inactive
CC(C)=CC1C(C(=O)OCN2C(=O)C3=C(CCCC3)C2=O)C1(C)C (configuration not stated),outcome,[1],inactive
same,AC50,[2],9.93 µM (active)
same,AC50,[3],4.14 µM (active)
same,AC50,[4],34.3 µM (active)
same,outcome,[5],inactive
same,AC50,[6],31.7 µM (active)
same,AC50,[17],28.5 µM (active)
same,AC50,[7],32.2 µM (active)
same,AC50,[18],20.5 µM (active)
same,AC50,[8],20 µM (active)
same,AC50,[9],18.2 µM (active)
same,AC50,[10],14.4 µM (active)
same,AC50,[11],34.2 µM (active)
same,AC50,[12],26.1 µM (active)
same,AC50,[14],26.1 µM (active)
same,outcome,[15],inactive
C[N+]1(C)CCCCC1,outcome,[1],inactive
same,outcome,[2],inactive
same,outcome,[3],inactive
same,outcome,[4],inactive
same,outcome,[5],inactive
same,outcome,[6],inactive
same,outcome,[7],inactive
same,outcome,[8],inactive
same,outcome,[9],inactive
same,outcome,[10],inactive
same,outcome,[11],inactive
same,outcome,[12],inactive
same,outcome,[13],inactive
same,outcome,[14],inactive
same,outcome,[15],inactive
CCCSP(=O)(OCC)Oc1ccc(Br)cc1Cl (configuration not stated),outcome,[1],inactive
same,outcome,[2],inactive
same,outcome,[3],inactive
same,outcome,[4],inactive
same,outcome,[5],inactive
same,AC50,[6],35.3 µM (active)
same,AC50,[7],30.5 µM (active)
same,AC50,[8],27.8 µM (active)
same,AC50,[10],25.5 µM (active)
same,AC50,[11],36.5 µM (active)
same,AC50,[12],32.9 µM (active)
same,AC50,[13],26.3 µM (active)
same,AC50,[14],29.3 µM (active)
same,AC50,[15],11.7 µM (active)
CCOP(=S)(Oc1cnc(C(C)(C)C)nc1)OC(C)C (configuration not stated),AC50,[1],36.7 µM (active)
same,AC50,[2],32.2 µM (active)
same,AC50,[3],31.8 µM (active)
same,AC50,[4],32.6 µM (active)
same,AC50,[5],33.1 µM (active)
same,AC50,[6],36.5 µM (active)
same,AC50,[7],36.2 µM (active)
same,AC50,[8],30 µM (active)
same,AC50,[9],30.7 µM (active)
same,AC50,[10],31.4 µM (active)
same,AC50,[11],33.3 µM (active)
same,AC50,[12],36.7 µM (active)
same,AC50,[13],30.3 µM (active)
same,AC50,[14],36.6 µM (active)
same,AC50,[15],34.3 µM (active)
